Experimental data from the antibiotic and cytotoxicity screens of Wong et al. (2023).
In all, about 39,000 compounds went through this assay and about 1,500 (3.8%) were called active. Only a selection was taken, and actives are over-represented in it overall.

Tested on: HSkMC (human skeletal muscle cells)
Assay: cytotoxicity call (relative viability < 0.9)
Conditions: 10 µM

| Compound | cytotoxicity call |
| --- | --- |
| O=C1C=CC(=O)N1 | active |
| O=C(C[C@H]1CC[C@H]2[C@@H](COC[C@@H](O)CN2C(=O)c2ccc3c(c2)OCO3)O1)NCCN1CCCC1 | inactive |
| COC(=O)c1c(C(=O)OC)c2n(c(=O)c1-c1ccccc1)[C@@H]1c3ccccc3O[C@@](COCc3ccc(OC)cc3)([C@@H]1CO[Si](C)(C)C(C)(C)C)N2C | inactive |
| CNC[C@H]1OCCCC[C@H](C)Oc2ccc(NC(=O)CCCN(C)C)cc2C(=O)N([C@H](C)CO)C[C@@H]1C | inactive |
| C[C@H]1CN([C@@H](C)CO)C(=O)c2cc(NC(=O)Nc3ccc(C(F)(F)F)cc3)ccc2O[C@H]1CN(C)Cc1ccc(Oc2ccccc2)cc1 | active |
| C[C@H](CO)N1C[C@H](C)[C@H](CN(C)Cc2ccccc2)OCCCC[C@H](C)Oc2ccc(NC(=O)CCC(F)(F)F)cc2C1=O | inactive |
| C[C@@H]1CCCCO[C@@H](CN(C)Cc2ccc(C(F)(F)F)cc2)[C@@H](C)CN([C@H](C)CO)C(=O)c2cc(NS(C)(=O)=O)ccc2O1 | inactive |
| Cc1ccc(S(=O)(=O)Nc2ccc3c(c2)C(=O)N([C@H](C)CO)C[C@H](C)[C@@H](CN(C)Cc2ccncc2)OCCCC[C@H](C)O3)cc1 | inactive |
| COc1cc2c(cc1OC)CN(C[C@H]1C[C@H](c3ccccc3)O[C@H](c3ccc(NC(=O)CCCCCCC(=O)NO)cc3)O1)CC2 | active |
| C[C@H](CO)N1C[C@H](C)[C@H](CN(C)Cc2ccncc2)Oc2ccc(NC(=O)Nc3cccc4ccccc34)cc2CC1=O | active |
| COc1ccc(S(=O)(=O)Nc2ccc3c(c2)C(=O)N([C@@H](C)CO)C[C@@H](C)[C@@H](CN(C)Cc2ccc(Cl)c(Cl)c2)O3)cc1 | active |
| COc1ccc(S(=O)(=O)Nc2ccc3c(c2)C(=O)N([C@H](C)CO)C[C@H](C)[C@H](CN(C)Cc2ccc(C(=O)Nc4ccccc4N)cc2)OCCCC[C@@H](C)O3)cc1 | inactive |
| Cc1noc(C)c1NC(=O)Nc1ccc2c(c1)C(=O)N([C@@H](C)CO)C[C@@H](C)[C@H](CN(C)Cc1ccccc1)OCCCC[C@@H](C)O2 | inactive |
| C[C@H]1CN([C@@H](C)CO)C(=O)c2c(c3ccccc3n2C)-c2ccccc2CO[C@H]1CN(C)C(=O)Nc1cccc(Cl)c1Cl | inactive |
| O=C(C[C@H]1C[C@H]2c3cc(NC(=O)Nc4ccccc4F)ccc3O[C@H]2[C@H](CO)O1)NCc1ccc(Oc2ccccc2)cc1 | inactive |
| CO[C@H]1CN(C)C(=O)c2ccc(NS(C)(=O)=O)cc2OC[C@@H](C)N(C(=O)C2CCCCC2)C[C@H]1C | inactive |
| CN1C(=O)c2cc(NC(=O)C3CCOCC3)ccc2OC[C@@H]2O[C@H](CC(=O)NCc3ccccc3F)CC[C@H]21 | inactive |
| COc1ccc(NC(=O)N(C)C[C@H]2Oc3c(NC(=O)Nc4ccc(C(F)(F)F)cc4)cccc3C(=O)N([C@@H](C)CO)C[C@@H]2C)cc1 | active |
| C[C@H]1CN([C@@H](C)CO)S(=O)(=O)c2ccc(-c3cccnc3)cc2O[C@@H]1CN(C)C(=O)c1cccc(F)c1 | inactive |
| CO[C@H]1CN(C)C(=O)c2cc(NS(=O)(=O)CC(F)(F)F)ccc2OC[C@@H](C)N(C(=O)NC(C)C)C[C@@H]1C | inactive |
| CCCNC(=O)[C@@]1(Sc2ccc(C)cc2)CC(=O)N(Cc2ccccc2C(F)(F)F)[C@@H]1c1ccc(CO)cc1 | inactive |
| CCN(CC)CCOc1ccc(C(=C(Cl)c2ccccc2)c2ccccc2)cc1.O=C(O)CC(O)(CC(=O)O)C(=O)O | inactive |

| Compound | cytotoxicity call |
| --- | --- |
| Cc1ccc(-c2nn[nH]n2)n1C | inactive |
| OC[C@H]1CC[C@@H]2O[C@H](CCc3ccc(C#Cc4ccccc4)cc3)[C@H](n3cc(-c4ccccc4)nn3)C[C@@H]2O1 | active |
| COc1ccc(NC(=O)Nc2ccc3c(c2)C(=O)N([C@@H](C)CO)C[C@@H](C)[C@@H](CN(C)CC2CCCCC2)OCCCC[C@@H](C)O3)cc1 | inactive |
| C(=N\c1ccccc1)/c1ccc(Oc2ccccc2)cc1 | inactive |
| CC(C)/C(=N/O)c1ccccc1 | inactive |
| C[C@H]1CN([C@@H](C)CO)C(=O)c2cc(NC(=O)Nc3ccccc3)ccc2O[C@H]1CN(C)C(=O)Nc1ccc(C(F)(F)F)cc1 | inactive |
| C[C@@H]1CN([C@H](C)CO)C(=O)Cc2cc(NS(=O)(=O)c3ccc(Cl)cc3)ccc2O[C@@H]1CN(C)Cc1ccc(C(F)(F)F)cc1 | active |
| C[C@@H]1CCCCO[C@H](CN(C)Cc2ccc(Cl)c(Cl)c2)[C@H](C)CN([C@@H](C)CO)C(=O)c2cc(NS(=O)(=O)c3ccccc3)ccc2O1 | active |
| NNC(=O)[C@H]1C[C@H]2C[C@@H]1C[C@@H]2C(=O)NN | inactive |
| C[C@@H]1CN([C@H](C)CO)C(=O)c2cc(NS(=O)(=O)c3ccccc3)ccc2O[C@H]1CN(C)Cc1ccc(Oc2ccccc2)cc1 | inactive |
| O=C(O)c1ccc(O)c(O)c1O | inactive |
| C[C@@H]1CN([C@H](C)CO)C(=O)c2cc(C#CC3(O)CCCC3)cnc2O[C@H]1CN(C)C(=O)Cc1ccccc1 | inactive |
| C[C@@H]1CN([C@@H](C)CO)C(=O)c2cccc(NS(=O)(=O)c3ccc(Cl)cc3)c2O[C@H]1CN(C)Cc1ccc(-c2ccccc2)cc1 | inactive |
| C[C@H](CO)N1C[C@H](C)[C@H](CN(C)Cc2ccccc2F)Oc2cc(C#CCN(C)C)ccc2S1(=O)=O | inactive |
| C[C@H](CO)N1C[C@H](C)[C@@H](CN(C)Cc2ccc(C(F)(F)F)cc2)Oc2c(NC(=O)Nc3ccccc3)cccc2C1=O | inactive |
| CC(C)[C@@H](CC[C@@H](C)[C@H]1CC[C@H]2[C@@H]3[C@H](O)C[C@H]4C[C@@H](NCCCNCCCCNCCCN)CC[C@]4(C)[C@H]3CC[C@]12C)OS(=O)(=O)O | active |
| COCC(=O)Nc1ccc2c(c1)CC(=O)N2 | inactive |
| C=C1CCC=C(C)CCC2C1CC2(C)C.O (single isomer, unassigned; (-)) [(-)E-CARYOPHYLLENE hydrate ] | inactive |
| O=C([O-])c1ccccc1-c1c2cc(I)c(=O)c(I)c-2oc2c(I)c([O-])c(I)cc12.[Na+].[Na+] | inactive |
| C[C@H](CO)N1C[C@H](C)[C@H](CN(C)Cc2ccc(Cl)c(Cl)c2)OCCCC[C@H](C)Oc2ccc(NC(=O)Nc3ccc(C(F)(F)F)cc3)cc2C1=O | inactive |
| Cc1noc(C)c1NC(=O)Nc1ccc2c(c1)CC(=O)N([C@@H](C)CO)C[C@H](C)[C@H](CN(C)S(=O)(=O)c1cccs1)O2 | inactive |
| COC(=O)C=CC(=O)OC | inactive |

| Compound | cytotoxicity call |
| --- | --- |
| COc1ccc(S(=O)(=O)Nc2ccc3c(c2)CC(=O)N([C@@H](C)CO)C[C@@H](C)[C@@H](CN(C)S(=O)(=O)c2c(C)noc2C)O3)cc1 | inactive |
| C[C@@H]1CN([C@@H](C)CO)C(=O)c2cc(NC(=O)Nc3cccc4ccccc34)ccc2O[C@H]1CN(C)C(=O)Nc1cccc2ccccc12 | inactive |
| C[C@H](CO)N1C[C@H](C)[C@H](CN(C)Cc2ccc(Oc3ccccc3)cc2)Oc2ccc(NC(=O)NC3CCCCC3)cc2C1=O | inactive |
| COc1ccc([Si](C)(C)[C@H]2[C@H](CCn3cc([C@H](O)c4ccccc4)nn3)O[C@@]3(C(=O)N(C)c4c(Br)cc(C)cc43)[C@@H]2C)cc1 | inactive |
| CCO[C@H]1OC(C(=O)N2CCN(Cc3ccccc3)CC2)=C[C@@H](C)[C@@H]1CCCOC(=O)NCCCCCC(=O)NO | inactive |
| C[C@@H]1CN([C@H](C)CO)C(=O)c2cc(NC(=O)Nc3cccc4ccccc34)ccc2O[C@@H](C)CCCCO[C@H]1CN(C)Cc1ccccc1 | inactive |
| C[C@@H]1CN([C@H](C)CO)C(=O)c2cccc(NC(=O)Nc3ccccc3)c2O[C@@H]1CN(C)Cc1ccc(C(=O)Nc2ccccc2N)cc1 | inactive |
| O=C1N(Cc2ccccc2)Cc2ccccc2C[C@]12N=C(c1ccc(OCCCO)cc1)O[C@@H]2c1ccccc1 | inactive |
| COc1ccc2c3c([nH]c2c1)[C@@H](CO)N(CC1CCOCC1)C[C@]13CCN(CC1)C(=O)C1CCOCC1 | inactive |
| Nc1nc(=O)n([C@@H]2CS[C@H](CO)O2)cc1F | inactive |
| CCOC(=O)[C@H]1C/C=C/C[C@H](C(=O)OCC)C(=O)O[C@H]2[C@@H](OC)O[C@H](CO)[C@@H](OC(=O)c3c(OC)cccc3OC)[C@@H]2OC1=O | inactive |
| CO[C@@H](C(=O)N(C)C[C@H]1OCc2ccccc2-c2c(n(C)c3ccccc23)C(=O)N([C@@H](C)CO)C[C@H]1C)c1ccccc1 | inactive |
| O=C(CNc1ccc2c(c1)oc1ccccc12)c1ccc(F)cc1 | inactive |
| O=C(COC(=O)/C=C/c1cn(-c2ccccc2)nc1-c1ccc2c(c1)OCCO2)N[C@H]1CCS(=O)(=O)C1 | inactive |
| C[C@H](CO)N1C[C@H](C)[C@H](CN(C)Cc2ccc(C(F)(F)F)cc2)Oc2ccc(NC(=O)Nc3ccccc3)cc2C1=O | inactive |
| C[C@@H]1O[C@@H](O[C@H]2[C@H](O)[C@@H](O)[C@H](OC[C@H]3O[C@@H](OC(=O)[C@]45CCC(C)(C)C[C@@H]4C4=CC[C@H]6[C@@]7(C)CC[C@H](O[C@H]8OC[C@H](O)[C@H](O)[C@H]8O[C@H]8O[C@@H](C)[C@H](O)[C@@H](O)[C@H]8O)[C@@](C)(CO)[C@@H]7CC[C@@]6(C)[C@]4(C)CC5)[C@H](O)[C@@H](O)[C@@H]3O)O[C@@H]2CO)[C@H](O)[C@H](O)[C@H]1O | inactive |
| Cc1ccc(S(=O)(=O)Nc2ccc3c(c2)C(=O)N([C@@H](C)CO)C[C@H](C)[C@H](CN(C)Cc2ccccc2)OCCCC[C@@H](C)O3)cc1 | inactive |
| C[C@@H]1CN([C@H](C)CO)C(=O)c2cc(NC(=O)Nc3ccc(C(F)(F)F)cc3)ccc2O[C@@H](C)CCCCO[C@@H]1CN(C)CC1CCCCC1 | active |
| O=C(C[C@@H]1CC=CC[C@H](NC(=O)OCC2c3ccccc3-c3ccccc32)C(=O)OC[C@H](Cc2ccccc2)NC1=O)N[C@H](CO)Cc1ccccc1 | inactive |
| CC(C)N1C[C@H](C)[C@@H](CN(C)Cc2ccc(Cl)c(Cl)c2)Oc2c(C(=O)Nc3ccncc3)cccc2C1=O | inactive |
| CC(C)(C)c1ccc(C(=O)CCCN2CCC(OC(c3ccccc3)c3ccccc3)CC2)cc1 | active |
